The source of these data is PubChem BioAssay (NCI).

What all share (test): NCI-60 one-dose screen, 48 h (100 = growth as untreated, 0 = no growth, -100 = all killed)
Common to all, as to conditions: 10 µM unless noted

The test system of test [1] is T-47D breast.
Test [2] deals with BT-549 breast.
Test [3] relates to MDA-MB-435 melanoma.
Test [4] has as its system SW-620 colon.
The subject of test [5] is MCF7 breast.
Test [6] has as its system HCT-116 colon.
Test [7] concerns HCC-2998 colon.
Test [8] has as its system KM12 colon.

About 83,000 compounds went through this panel and 20% of them were active in at least one assay; those are over-represented in the sample as a whole.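 The endpoint reported here, percent growth, reads 100 for growth as untreated, 0 for no net growth and -100 for all cells dead.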 Values without a mark were called inactive. Active and inactive are the calls of the source. Rule for the calls: active = growth percent below 10; inactive = the rest.

Take `Cc1ccc(Nc2oc(-c3ccccc3)nc2[P+](c2ccccc2)(c2ccccc2)c2ccccc2)cc1`: the growth was -28.5% (active) in test [1]; -21.5% (active) in test [2]; -62.8% (active) in test [3]; -48.2% (active) in test [4]; -20.2% (active) in test [5]; -66.4% (active) in test [6]. For the same compound, the growth in test [7] is -89.4% (active); in test [8], -51.5% (active).

On to `O=C(Nc1ccccc1C(F)(F)F)C1=NCCCCN1`, for which the growth in test [1] is 101%; in test [2], 105%; in test [3], 100%; in test [4], 92.9%; in test [5], 99.7%; in test [6], 99.5%. In addition, the growth in test [7] and in test [8] was 102% throughout.

As to `CCN1C(=O)N(CC)C2C1NN=c1s/c(=C\c3ccccc3)c(=O)n12` (configuration not stated), the growth was 70.8% in test [1]; 13.2% in test [2]; -24.8% (active) in test [3]; 18.8% in test [4]; 16.2% in test [5]; 9.74% (active) in test [6]. Further, the growth in test [7] is 16.2%; in test [8] it was 12.2%.

Regarding `[2H]C([2H])([2H])Oc1ccc(/C=C/C(=O)/C=C(O)/C=C/c2ccc(OC([2H])([2H])[2H])c(OC([2H])([2H])[2H])c2)cc1OC([2H])([2H])[2H]`, the growth in test [1] is 21.8%; in test [2], 34.4%; in test [3], 12.3%; in test [4] it was 27.4%; in test [5] it was 4.59% (active); in test [6], 5.1% (active). Further, the values for the growth in test [7] and in test [8] were 76.4% and 30.6%, respectively.

As to `CN(C)CCOc1ccc(/C(=C(/CCCCCCCCCC[P+](c2ccccc2)(c2ccccc2)c2ccccc2)c2ccccc2)c2ccccc2)cc1`, the growth was -56.2% (active) in test [1]; -78.3% (active) in test [2]; -98.1% (active) in test [3]; -85% (active) in test [4]; -77.9% (active) in test [5]; -72% (active) in test [6]. For the same compound, the growth in test [7] is -83.9% (active); in test [8], -80.9% (active).

On to `CCOC(=O)C1=C(C)N(C)C(=O)N(C)C1c1ccccc1` (configuration not stated), for which the growth in test [1] is 96.3%; in test [2], 110%; in test [3], 89.2%; in test [4], 97.5%; in test [5], 107%; in test [6], 79.4%. The growth was 93.2% in test [7] and 103% in test [8].

Consider `O=C(Nc1ncc(Cc2ccccc2Cl)s1)c1ccc2c(c1)OCCO2`, for which the growth in test [1] was 33.9%; in test [2] it was 18.7%; in test [3], -19.5% (active); in test [4], 31.9%; in test [5], 12.4%; in test [6], 7.38% (active). The growth is 19.6% in test [7] and 6.53% (active) in test [8].

Take `CCCCC/C=C/CCC(=O)N[C@H]1[C@H](Oc2c3cc4cc2Oc2ccc(cc2Cl)[C@@H](O[C@@H]2O[C@H](CO)[C@@H](O)[C@H](O)[C@H]2NC(C)=O)[C@@H]2NC(=O)[C@H](NC(=O)[C@@H]4NC(=O)[C@H]4NC(=O)[C@@H](Cc5ccc(c(Cl)c5)O3)NC(=O)[C@@H](N)c3ccc(O)c(c3)Oc3cc(O)cc4c3)c3ccc(O)c(c3)-c3c(O[C@H]4O[C@H](CO)[C@@H](O)[C@H](O)[C@@H]4O)cc(O)cc3[C@H](C(=O)O)NC2=O)O[C@H](CO)[C@H](O)[C@@H]1O`: the growth is 119% in test [1]; 107% in test [2]; 100% in test [3]; 102% in test [4]; 98.5% in test [5]; 101% in test [6]. The growth in test [7] is 101%; in test [8], 111%.

As for `COc1cc(C(=O)c2c(-c3ccccc3)oc3ccccc23)cc(OC)c1O`, the growth is 28.7% in test [1]; 47.4% in test [2]; -30.9% (active) in test [3]; 14.6% in test [4]; 21.8% in test [5]; 30.7% in test [6]. In addition, the growth in test [7] is 78.4%; in test [8] it was 27.7%.

In the case of `Cc1ccc2nc(/C=C/c3ccc(N(C)C)cc3)cc(C)c2c1`, the growth in test [1] is 34.7%; in test [2] it was 32.3%; in test [3] it was -5.17% (active); in test [4], 10.9%; in test [5], 10.1%; in test [6] it was 22.8%. The growth in test [7] is 63.9%; in test [8] it was 21.5%.

Turning to `O=C(/C=C/c1ccc([N+](=O)[O-])cc1)c1cccc(Nc2nc(Nc3ccccc3)nc(Nc3ccccc3)n2)c1`, the growth is 47.1% in test [1]; 87.7% in test [2]; 91.7% in test [3]; 67.6% in test [4]; 15.6% in test [5]; -11.9% (active) in test [6]. The growth in test [7] is 46.1%; in test [8] it was 81.1%.

Regarding `CCCc1cc(CCC)n2nc(N)nc2n1`, the growth was 110% in test [1]; 92.9% in test [2]; 110% in test [3]; 109% in test [4]; 95.6% in test [5]; 103% in test [6]. In addition, the growth in test [7] is 98.1%; in test [8], 108%.

For the compound `C#CCOc1cccc(Nc2c(Cl)c(CCl)nc3ccc(Oc4ccccc4)cc23)c1`, the growth was 82.1% in test [1]; 15.8% in test [2]; 15.6% in test [3]; 20.6% in test [4]; 12.9% in test [5]; 27.2% in test [6]. The growth is 104% in test [7] and 69.7% in test [8].

For the compound `Cc1cccc(C)c1NC(=O)Nc1ccccc1`, the growth in test [1] is 109%; in test [2] it was 116%; in test [3], 105%; in test [4], 54.1%; in test [5] it was 53.4%; in test [6] it was 61.9%. Moreover, the growth in test [7] is 99.6%; in test [8], 102%.
